Data on 90 compounds can be found in PubChem BioAssay AID1986 (Sanford-Burnham Center for Chemical Genomics, 2009).

A short description of the assay: cell-free HIV fusion peptide-binding blockers – biochemical, uHTS, fluorescence dequenching, primary screen (AID 1986). As to conditions: 30 min, stronger effect = higher value.
Setting [1] is: measured here: repeat confirmation average inhibition, at 18.6 µM.

Among all 290,000 compounds or so, about 890 (0.31%) were called active. Rule as the data show it: active = inhibition mostly above about 52% (no sharp cut-off); inactive = mostly below about 76%. For the sample, actives were picked, then their nearest neighbours and some compounds at random.

In general, inhibition refers to the relative decrease from the control value, in per cent. Take `Cc1c(C(=O)O)sc2nc(/C=C/c3cccc(F)c3)[nH]c(=O)c12`: the inhibition (at 20 µM) is 27.7% (inactive).
On the same count and under the same terms, for `Nc1nc2ccccc2[nH]1` the value was -0.4% (inactive).
Take `CCN(CC)S(=O)(=O)c1ccc(C(=O)/C=C/c2ccc(-c3ccc([N+](=O)[O-])cc3)o2)cc1`: the inhibition was 73.1% (active) (at 20 µM) and 88.1% under setting [1].
As for `CCN(CC)c1ccc(/C=C(/C#N)C(=O)NC(C)C)o1`, the inhibition (at 20 µM) is 113% (active).
On the same count and under the same terms, for `Cc1c(C(=O)NN)sc(=S)n1C` the value was -1.3% (inactive); for `Cc1ccc(/C=C/S(=O)(=O)NCC(=O)O)cc1`, 4.8% (inactive); for `Cc1cccc(Oc2cc([N+](=O)[O-])cc3c2C(=O)Nc2ccccc2O3)c1`, 46.8% (inactive).
On to `O=C(O)c1cc(-c2ccco2)nc2ccccc12`, for which the inhibition (at 20 µM) is 0.1% (inactive).
The same measure, in the same setting: for `NC(=O)c1c(NC(=O)c2ccccc2F)sc2c1CCCC2` the value was -0.3% (inactive); for `Cc1ccccc1CSc1n[nH]c(NS(=O)(=O)c2ccccc2)n1`, -0.6% (inactive).
Take `COc1ccc(/C=C2\C(=O)NC(=S)N2C(=O)c2ccc(F)cc2)cc1`: the inhibition runs as follows: (at 20 µM) 70.6% (active); under setting [1], 59.8%.
Turning to `O=c1cc2oc3cc(O)c(O)cc3c(-c3ccccc3O)c-2cc1O`, the inhibition (at 20 µM) was 148% (inactive).
Turning to `C#CCOc1c(Br)cc(/C=C2/C(=O)ON=C2C)cc1OCC`, for the setting “at 20 µM”, the inhibition is 4.2% (inactive).
Same read-out and setting: next, `Cc1ccc(S(=O)(=O)N/N=C/c2cc([N+](=O)[O-])ccc2O)cc1[N+](=O)[O-]`: 17.1% (inactive); `O=C(O)CCn1cc(/C=C\C(=O)c2ccc(Cl)cc2)c(-c2cccc(Br)c2)n1`: 60.3% (active).
As to `CCCCC(=O)Nc1nn(C)c2nc3c(C)cccc3cc12`, the inhibition (at 20 µM) was 0.6% (inactive).
The same measure, in the same setting: for `COc1cc(/C=C2\SC(=S)N(C(C(=O)O)c3ccccc3)C2=O)ccc1O` (stereo unspecified) the value was 47.4% (inactive); for `COc1ccc(C(=O)NNC(=O)Cc2ccc(Cl)cc2)cc1`, 0.6% (inactive); for `O=C1/C(=C/c2ccncc2)SC(=S)N1N1CCOCC1`, -1.3% (inactive).
In the case of `CC(C)COc1ccc(S(=O)(=O)n2cc(F)c(=O)[nH]c2=O)cc1`, where the note is “at 20 µM”, the inhibition was 2.9% (inactive).
Still for that read-out and setting: for `COc1ccc(OC)c2[nH]c(=O)c(CCNC(=O)c3ccc(S(=O)(=O)N4CCCCC4)cc3)cc12` the value was -1.4% (inactive).
Take `CCCCOC(=O)Cn1c2ccc(OC)cc2c2nc3ccccc3nc21`: the inhibition is 53.3% (active) (at 20 µM) and 57.8% under setting [1].
Take `COC(=O)c1ccc(N2NC(=O)/C(=C/c3cc(OC)c(O)c(OC)c3)C2=O)cc1`: under “at 20 µM”, the inhibition was 138% (inactive).
Same read-out and setting: next, `COc1ccc(CNC(=O)/C=C/c2ccc(S(=O)(=O)NCc3ccco3)cc2)cc1OC`: 0.9% (inactive); `O=C(CC1Sc2ccccc2NC1=O)NCc1cccc(Cl)c1` (stereo unspecified): 1% (inactive); `COC(=O)c1sc(N2C(=O)C(O)=C(C(=O)c3ccc(C)o3)C2c2ccc(OC)c(OC)c2)nc1C` (stereo unspecified): 15.3% (inactive).
The same measure, in the same setting: next, `N#Cc1c(-c2ccccc2)cc(-c2ccco2)c(C#N)c1N`: 70.5% (active); `Cc1nc2ccc(S(=O)(=O)Nc3cc(-c4nc5cccnc5s4)ccc3C)cc2s1`: 3.9% (inactive).
As for `N#C/C(=C/c1ccc(N2CCOCC2)o1)c1nc2ccccc2[nH]1`, the inhibition (at 20 µM) was 52.1% (active).
Same read-out and setting: next, `O=C(Nc1ccnn1C1CCN(Cc2ccc(Cl)cc2)CC1)C1CCCC1`: 1.4% (inactive).
On to `COC(=O)c1ccc2c(c1)C(C)(C)C(/C=C/c1ccccc1O)=[N+]2C`, for which the inhibition (at 20 µM) is 143% (inactive).
For `O=C(Nc1sc2c(c1C(=O)O)CCC2)c1ccc(F)cc1`, under “at 20 µM”, the inhibition is 6.4% (inactive).
As for `NC(=O)c1cc2ccccc2o/c1=N\NC(=O)c1ccncc1`, the inhibition (at 20 µM) was -1.9% (inactive).
Same read-out and setting: next, `CCCOC(=O)C1C2C=CC3(CN(c4cccc(Cl)c4)C(=O)C13)O2` (stereo unspecified): 0.8% (inactive); `O=C(/C=C/c1ccc(OCCCF)cc1)NCc1ccc(Cl)c(Cl)c1`: 1.7% (inactive); `CCN(CC)c1ccc(NC(=O)COC(=O)/C=C/c2nc3ccccc3s2)cc1`: -1.3% (inactive).
As for `COc1cc(/C=C(\C#N)c2nc3ccccc3[nH]2)cc(OC)c1O`, where the note is “at 20 µM”, the inhibition was 69.9% (active).
The same measure, in the same setting: next, `COc1cc(C(=O)NCC(=O)N/N=C(/C)c2cccs2)cc(OC)c1OC`: -1.2% (inactive).
For the compound `CCCN1C(=O)/C(=C/c2c(NCCCOC(C)C)nc3c(C)cccn3c2=O)SC1=S`, the inhibition (at 20 µM) is 1.8% (inactive).
With `N#C/C(=C\c1ccc(N2CCCCC2)o1)C(N)=O`, the inhibition (at 20 µM) is 91.9% (active).
The same measure, in the same setting: next, `CCOc1ccc(C(C)NC(=O)c2cccnc2OCC)cc1OCC` (stereo unspecified): -0.2% (inactive); `CC(=O)Nc1c(-c2cc(=O)oc3cc(C)ccc23)oc2ccccc12`: -0.7% (inactive).
Consider `CCOc1ccc(/C=c2\sc3nc(-c4ccco4)nn3c2=O)cc1OCC`, for which the inhibition (at 20 µM) is 21.5% (inactive).
Take `CCOC(=O)C(=CNc1ccc(C(F)(F)F)cc1Cl)C(=O)OCC`: the inhibition (at 20 µM) is 0.9% (inactive).
Consider `CCOc1cc(/C=C2/C(=N)N3C(=NC2=O)SN=C3S(C)(=O)=O)ccc1OC(=O)c1ccco1`, for which, for the setting “at 20 µM”, the inhibition was 44.6% (inactive).
For `O=C(Nc1cccc(NC(=O)c2ccc([N+](=O)[O-])o2)c1)c1ccco1`, where the note is “at 20 µM”, the inhibition is 0.6% (inactive).
On the same count and under the same terms, next, `Cc1ccc(/C=C(\CCC(=O)O)c2nc3ccccc3s2)cc1[N+](=O)[O-]`: 27.3% (inactive); `Cc1ccc(-c2c(C#N)c(N)n(-c3ccc(C)cc3)c(=O)c2C#N)cc1`: 3.9% (inactive); `COC(=O)[C@H](CCSC)NC(=O)NCCC1=CCCCC1`: 0.8% (inactive).
`NC(=S)N/N=C/c1ccccc1O`: for the setting “at 20 µM”, the inhibition was -1.4% (inactive).
Still for that read-out and setting: next, `CCCCNC(=O)Oc1c(Br)cc2sc(=O)oc2c1Br`: 54.3% (active); `CCCn1c(=O)c2sccc2n2c(CCCC(=O)NCc3cccnc3)nnc12`: -1.5% (inactive).
On the same count and under the same terms, next, `O=C(NN=C1CCN(Cc2ccccc2)CC1)c1cc2ccccc2cc1O`: 56% (active).
`CC(=O)Nc1ccc(S(=O)(=O)/N=C2/NC(=O)/C(=C\c3ccco3)S2)cc1`: where the note is “at 20 µM”, the inhibition is 41.2% (inactive).
The same measure, in the same setting: for `COC(=O)c1ccc(OCC2c3cc(OC)c(OC)cc3CCN2C(=O)c2ccco2)cc1` (stereo unspecified) the value was -1.1% (inactive); for `Cc1ccc(C=C2C(Cl)=C(Cl)C(Cl)=C2Cl)cc1`, 53.9% (active).
In the case of `Cc1ccc(C(=O)NN2C(=O)/C(=C/c3cn(C)c4ccccc34)SC2=S)cc1`, the inhibition reads like this: (at 20 µM) 86.9% (active); under setting [1], 91.3%.
With `Cc1ccc(C(=O)NCC(c2ccc(F)cc2)N2CCOCC2)cc1` (stereo unspecified), where the note is “at 20 µM”, the inhibition is -1.6% (inactive).
`CCOc1ccc(/C=C(\C)C(=O)c2c(C)cc(C)[nH]c2=O)cc1`: the inhibition (at 20 µM) was -0.3% (inactive).
Turning to `O=C1C(=Cc2cccn2-c2ccccc2)C(=O)c2ccccc21`, the inhibition reads like this: (at 20 µM) 50.1% (inactive); under setting [1], 28.2%.
Regarding `COc1ccc(C(C)=O)cc1CSc1nc2cc(C(=O)O)ccc2c(=O)n1Cc1ccccc1`, the inhibition (at 20 µM) is 62.4% (active).
Take `CCCCCC(=O)NC(=S)Nc1ccc2oc(=O)ccc2c1`: the inhibition (at 20 µM) was -0.3% (inactive).
Take `COc1cccc(/C=C2\SC(=S)N(C(Cc3ccccc3)C(=O)O)C2=O)c1` (stereo unspecified): where the note is “at 20 µM”, the inhibition was 30.7% (inactive).
Regarding `CCC(C)(C)NC(=O)CN(C(=O)C(=O)Nc1ccc2c(c1)OCCO2)N1CCOCC1`, the inhibition (at 20 µM) was 1.2% (inactive).
As for `CCS(=O)(=O)C1=NN2C(=N)/C(=C\c3ccc(OS(=O)(=O)c4ccccc4)cc3)C(=O)N=C2S1`, the inhibition (at 20 µM) is 39.1% (inactive).
Still for that read-out and setting: for `O=C1/C(=C/c2ccco2)Cc2ccccc21` the value was 29.3% (inactive).
On to `O=C(O)CCN1C(=O)/C(=C/c2ccc(-c3nc4ccccc4s3)o2)SC1=S`, for which, where the note is “at 20 µM”, the inhibition was 24.8% (inactive).
Take `CCn1c(C)c(C(C)=O)c(N2CCN(c3ccccn3)CC2)nc1=S`: the inhibition (at 20 µM) is 6.8% (inactive).
Regarding `COC(=O)/C=c1/sc2nc3ccccc3n2c1=O`, the inhibition (at 20 µM) was 6.3% (inactive).
Still for that read-out and setting: next, `Cc1cc(OCC(=O)NC(Cc2ccc(Cl)cc2)C(=O)O)c2c(C)cc(=O)oc2c1` (stereo unspecified): 4.4% (inactive).
On to `CCN(CC)c1ccc(/C=C2/C(=O)ON=C2C)cc1`, for which the inhibition (at 20 µM) is 100% (active).
Same read-out and setting: for `Cc1ccc(S(=O)(=O)CCSc2cccc(C(=O)Nc3ccccc3C(=O)O)c2)cc1` the value was 51.2% (active); for `Cn1cnnc1SCC(=O)Nc1ccc(Cl)cc1`, 1.9% (inactive); for `CCOC(=O)c1cccc(NC(=O)CCn2nc(C)c(S(=O)(=O)N3CCCCC3)c2C)c1`, -0.9% (inactive).
Still for that read-out and setting: for `COc1ccc(/C=C/C(=O)NC(=S)Nc2ccccc2)cc1OC` the value was 1.5% (inactive); for `CN(C)c1ccc(/C=C2\N=C(C(C)(C)C)OC2=O)cc1`, 28.5% (inactive).
As for `N#C/C(=C\c1ccc(N2CCOCC2)o1)C(=O)NCC1CCCO1` (stereo unspecified), the inhibition (at 20 µM) is 118% (active) and the inhibition under setting [1] worked out at 68%.
`COC(=O)c1ccc2c(c1)C(C)(C)C(/C=C/c1ccc(OC)c(OC)c1OC)=[N+]2C`: the inhibition (at 20 µM) is 10.3% (inactive).
Regarding `CC(=O)Sc1nc(-c2ccccc2)[nH]c1S(=O)(=O)c1ccc(C)cc1`, the inhibition (at 20 µM) was 60.7% (active).
Same read-out and setting: next, `N/C(=N\NC(=O)c1cccs1)c1cc2cc(Cl)ccc2oc1=O`: 2.7% (inactive); `O=[N+]([O-])c1cccc(-c2noc(-c3ccco3)n2)c1`: -2.4% (inactive).
As to `CC1CCN(S(=O)(=O)c2ccc(C(=O)OC(C)C(=O)NC3CCCCC3C)cc2)CC1` (stereo unspecified), the inhibition (at 20 µM) was 20% (inactive).
With `O=C1NC(=Nc2ccccc2Cl)S/C1=C\c1ccc(C(=O)O)cc1`, where the note is “at 20 µM”, the inhibition was 26.9% (inactive).
`O=C(Cn1cnc2c(nnn2-c2ccccc2)c1=O)NCCc1ccccc1`: under “at 20 µM”, the inhibition is 1.1% (inactive).
With `Cc1nonc1NC(=O)CSc1cn[nH]n1`, the inhibition (at 20 µM) is -0.1% (inactive).
In the case of `CC1=CSC2=NC(=O)/C(=C\c3cccn3-c3ccccc3)C(=N)N12`, the inhibition (at 20 µM) was 8.7% (inactive).
For `Cc1ccc(NC(=O)C2CCN(S(=O)(=O)c3ccc4c(c3)CCCC(=O)N4)CC2)c(Br)c1`, the inhibition (at 20 µM) is 1.8% (inactive).
On to `CCC(CCC(=O)Nc1cccc(C(=O)O)c1)C(=O)O` (stereo unspecified), for which, where the note is “at 20 µM”, the inhibition was -0.2% (inactive).
The same measure, in the same setting: next, `Cc1ccc(C2C(C#N)=C(N)SC(N)=C2C#N)cc1`: -0.7% (inactive); `CSc1nc(=O)n2cccc(C)c2n1`: 3.1% (inactive).
